Results from PubChem BioAssay (Tox21).
Inconclusive results are not listed. The source made the active and inactive calls. The call rests on the fitted dose curve; in most records, active means well fitted cell-killing curve with a large enough effect in the repeat runs (not every such curve was filed as active); inconclusive means weak or mixed curves, or effect the other way; inactive means no such curve, though single readings can be large or run the other way.

Assay: qHTS assay to identify small molecule antagonists of the farnesoid-X-receptor (FXR) signaling pathway - cell viability counter screen (AID 743221); further: nearly all actives have a fitted effect of over 50% in size
Details: FXR-bla HEK293T viability, CellTiter-Glo luminescence, 16 h; series mostly up to 62.6 µM; activity change, negative = cytotoxicity: at the top concentration
From the text: National Center for Advancing Translational Sciences [NCATS]
NIH Chemical Genomics Center [NCGC]
U.S. Environmental Protection Agency [EPA]
National Institutes of Environmental Health Sciences [NIEHS]
National Toxicology Program [NTP]
U.S. Food and Drug Administration [FDA]
The farnesoid-X-receptor (FXR), a nuclear hormone receptor, is highly expressed in liver, intestine, kidney and adrenal cortex. Natural ligands of FXR are the bile acids (Cholic acid, Chenodeoxy cholic acid etc). FXR is an important regulator of diverse metabolic pathways, including the bile acid homeostasis, lipid and glucose metabolisms. FXR regulates the expression of target genes by binding either as a monomer or as a heterodimer with the retinoid X receptor (RXR). Numerous studies have reported that FXR exerts protective function during cholestasis, diabetes, liver regeneration, and cancer. To identify compounds that inhibit FXR signaling, GeneBLAzer FXR-UAS-bla HEK 293T cell line (Invitrogen, Carlsbad, CA) containing a beta-lactamase reporter gene under the control of a UAS response element was used to screen the Tox21 10K compound library. The cytotoxicity of the Tox21 compound library against the FXR-bla cell line was tested in parallel by measuring the cell viability using CellTiter-Glo assay in the same wells.
Tox21 Assay Protocol Summary:
FXR-bla cells were dispensed at 5000 cells/5uL/well in 1536-well black wall/clear bottom plates using a Multidrop Combi (Thermo Fisher Scientific, Waltham, MA) dispenser. After the assay plates were incubated at 37 C and 5% CO2 for 5 h, 23 nL of compounds dissolved in DMSO, positive controls or DMSO only was transferred to the assay plate by a Pintool station (Kalypsys, San Diego, CA), followed by addition of 1 uL Chenodeoxycholic acid (50 uM, final concentration in the wells). The assay plates were incubated at 37C for 16 h. After 1 uL of LiveBLAzerTM B/G FRET substrate was added using a Bioraptr Flying Reagent Dispenser (FRD) workstation (Beckman Coulter, Indianapolis, IN), the plates were incubated at room temperature for 2 h, and fluorescence intensity was measured by an Envision plate reader (PerkinElmer, Shelton, CT). For cell viability readout that measures cytotoxicity, 4uL/well of CellTiter-Glo reagent was added into the assay plates using a Bioraptr FRD. After 30 min incubation at room temperature, the luminescence intensity in the plates was measured using a ViewLux plate reader (PerkinElmer).
On the % scale 0 is the no-effect control and ±100 the full control effect.

Row | SMILES | activity change, negative = cytotoxicity
1 | CCCN(CCC)C(=O)C(CCC(=O)O)NC(=O)c1ccccc1 (stereo not given) | 2.75% (inactive)
2 | COc1ccccc1N1CCN(CCCNc2cc(=O)n(C)c(=O)n2C)CC1 | 4% (inactive)
3 | O=C(O)CN(CCN(CC(=O)O)CC(=O)O)CCN(CC(=O)O)CC(=O)O | 8.85% [at 29.1 µM] (inactive)
4 | CO[Si](C)(C)OC | 0.273% (inactive)
5 | Cc1cc2c(s1)Nc1ccccc1N=C2N1CCN(C)CC1 | -7.13% (inactive)
6 | ICCc1ccccc1 | 0.714% (inactive)
7 | CC1CN(c2ccccc2)NC1=O (stereo not given) | -12.5% (inactive)
8 | C[C@@H](N)C(=O)O | 5.59% (inactive)
9 | O=C1CCC(C2CCCCC2)CC1 | -9.98% (inactive)
10 | N#Cc1ccc(C(c2ccc(C#N)cc2)n2cncn2)cc1 | -0.233% (inactive)
11 | O=C1CCCCC1C1CCCCC1 (stereo not given) | 0.233% (inactive)
12 | OCCN1CCN(CCO)CC1 | -2.51% [at 81.1 µM] (inactive)
13 | CC(C)CCCCCCc1ccc(OCCOCCO)cc1 | -13.5% [at 81.1 µM] (inactive)
14 | ClC(Cl)Cl | -3.51% (inactive)
15 | CC(C)C[C@H](NC(=O)OCC1c2ccccc2-c2ccccc21)C(=O)O | -0.838% (inactive)
16 | CCOC(=O)[C@H](CCc1ccccc1)N[C@@H](C)C(=O)N1Cc2cc(OC)c(OC)cc2C[C@H]1C(=O)O | 2.03% (inactive)
17 | CC(C)O | 3.04% [at 81.1 µM] (inactive)
18 | CCN(O)CC | -4.51% (inactive)
19 | CS(=O)(=O)c1ccc([C@@H](O)[C@@H](CF)NC(=O)C(Cl)Cl)cc1 | 11.2% (inactive)
20 | Cc1ncc(CO)c(CN)c1O | 5.23% (inactive)

Row | SMILES | activity change, negative = cytotoxicity
21 | Cc1c[nH]c(=S)[nH]c1=O | -4.66% (inactive)
22 | COc1cc(N)c(Cl)cc1C(=O)NC1CCN(Cc2ccccc2)CC1 | -2.98% (inactive)
23 | CC[C@H]1CC[C@H](NCc2cc3c(cc2OC)[C@H]2C[C@H]2C(=O)N3C)[C@H](c2ccccc2)N1 | -16.6% (inactive)
24 | NNS(=O)(=O)c1ccc(Oc2ccc(S(=O)(=O)NN)cc2)cc1 | -0.0274% (inactive)
25 | O=C(CC(=O)C(F)(F)F)c1ccccc1 | 1.98% [at 81.1 µM] (inactive)
26 | CCOC(=O)C(Br)c1ccccc1 (stereo not given) | 5.59% (inactive)
27 | CC1(O)CSC(C)(O)CS1 (stereo not given) | -0.6% (inactive)
28 | Cc1c(C(=O)NCCO)[n+](=O)c2ccccc2n1[O-] | 1.21% (inactive)
29 | CN(C)Cc1ccccc1 | -3.11% [at 81.1 µM] (inactive)
30 | CC(C)c1ccccc1 | 1.3% [at 81.1 µM] (inactive)
31 | Nc1cccc(S(=O)(=O)O)c1 | 0.997% (inactive)
32 | Cc1cc(NS(=O)(=O)c2ccc(N)cc2)nc(C)n1 | 2.56% (inactive)
33 | CCCC1CCC(=O)O1 (stereo not given) | 0.0153% (inactive)
34 | CC1=C(O)C(=O)OC1C (stereo not given) | 3.51% (inactive)
35 | c1ccc(CN(CC2=NCCN2)c2ccccc2)cc1 | -15.4% (inactive)
36 | O=C(O)[C@@H](O)[C@H](O)[C@H](O)[C@@H](O)C(=O)O | -1.76% (inactive)
37 | CCCCN1C[C@H](O)[C@@H](O)[C@H](O)[C@H]1CO | -4.19% (inactive)
38 | Cc1ccc(C(C)C)cc1O | 9.44% (inactive)
39 | Cn1cnc2c(F)c(Nc3ccc(Br)cc3Cl)c(C(=O)NOCCO)cc21 | -2.96% (inactive)
40 | Cc1cn([C@@H]2O[C@H](CO)[C@@H](O)[C@@H]2F)c(=O)[nH]c1=O | -13.7% (inactive)
